Test results as given in PubChem BioAssay (NCATS).
Results filed as inconclusive are left out. Active and inactive are the calls of the source. The call rests on the fitted dose curve; in most records, active means well fitted cell-killing curve with a large enough effect; inconclusive means small, poorly fitted or top-dose-only effect, or effect the other way; inactive means flat fitted curve, though single readings scatter. *1 amine or outer side, *2 acyl side, *3 side chain or, on linkers, in order; H or OH if unused. Where a SMILES comes first, the peptide text is derived from it. [ ]: non-standard residue; d: D form. X4 = CC(C)=CCc1cc(C(O)C(N[*:1])C(=O)[*:2])ccc1O

system: Hek293T; assay: Primary qHTS to identify gynecologic anti-cancer compounds using libraries of approved drugs and bioactive compounds (AID 1345084); details: Gynecologic cancer cell panel viability, ATPlite luminescence, 48 h, control line for the selectivity index; series mostly up to 57.5 µM; activity change, negative = cytotoxicity: at the top concentration; further: nearly all actives have a fitted effect of over 55% in size
In short: (§1)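 In this quantitative HTS, cell killing is estimated from loss of ATP-dependent luciferase light. Cells see five compound concentrations over a 48 h exposure.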
On the % scale 0 is the no-effect control and ±100 the full control effect.

SMILES	activity change, negative = cytotoxicity
NC(=O)c1csc(C2OC(CO)C(O)C2O)n1 (configuration not stated)	2.2% (inactive)
COc1c2c(c(CO)c3c1C(=O)OC3)OC1(C)CCC3(O)C(C)(C)OC(=O)CCC3(C)C1C2 (configuration not stated)	-25.5% [at 25.3 µM] (inactive)
CC1=C(C)C(=O)OC(C(C)C2CCC3C4CC=C5CC(OC6OC(COC7OC(CO)C(O)C(O)C7O)C(O)C(O)C6O)CC(O)C5(C)C4CCC23C)C1 (configuration not stated)	-0.688% [at 25.3 µM] (inactive)
O=C(NCc1cccc(O)c1)c1cc2cc(F)ccc2[nH]1	6.52% (inactive)
CCOc1cc(CC(=O)NC(CC(C)C)c2ccccc2N2CCCCC2)ccc1C(=O)O (configuration not stated)	5.99% (inactive)
CC1(C)CC2C(C1)C(C)(O)C13CC1(COC3=O)C2O (configuration not stated)	-12.6% (inactive)
COC(=O)c1ccnc(-c2cc(C(=O)NCCc3ccccc3)ccn2)c1	-3.68% (inactive)
COC(=O)c1cc(OC)cc(OC)c1C(=O)c1c(OC)cc2c(c1O)C1CCCC(C)(O2)O1 (configuration not stated)	-3.24% [at 25.3 µM] (inactive)
O=C(O)CC1CCC(c2ccc(-c3ccc4nc(C(=O)NCc5ccc(OC(F)(F)F)cc5)cn4c3)cc2)CC1 (configuration not stated)	1.27% (inactive)
COc1cc2occc2c(O[C@@H]2O[C@H](CO)[C@@H](O)[C@H](O)[C@H]2O)c1CCC(=O)O	-2.4% [at 25.3 µM] (inactive)

system: JEG-3; assay: as above; details: Gynecologic cancer cell panel viability, ATPlite luminescence, 48 h; series mostly up to 57.5 µM; activity change, negative = cytotoxicity: at the top concentration
In short: as §1

SMILES	activity change, negative = cytotoxicity
Cn1nnc(-c2ccc(-c3ccc(N4C[C@H](CO)OC4=O)cc3F)cn2)n1	-2.98% (inactive)
CC(=O)OC1CC2C3(C)CCC(OC(=O)CC(=O)O)C(C)(C)C3CCC2(C)C2(C)CCC(C3(C)CCC(=O)O3)C12 (configuration not stated)	-3.68% [at 25.3 µM] (inactive)
CC(C)c1cc(C(=O)N2CC[C@H](NC(=O)C3CC3)C2)n[nH]1	-1.14% (inactive)
CC(=O)OC1C(O)CC2(C)C(CCC(C)C23Cc2c(O)cc(CO)c(C=O)c2O3)C1(C)C (configuration not stated)	1.94% [at 25.3 µM] (inactive)
COC(=O)CC(C)(O)CC(=O)OCc1ccc(O[C@@H]2O[C@H](CO)[C@@H](O)[C@H](O)[C@H]2O)cc1 (some centres not stated)	0.336% [at 25.3 µM] (inactive)
C=C1C(O)CC2C(C(=O)O)=COC(O[C@@H]3O[C@H](COC(=O)/C=C/c4ccc(O)cc4)[C@@H](O)[C@H](O)[C@H]3O)C12 (some centres not stated)	-9.29% [at 25.3 µM] (inactive)
O=C(OC1C=C(CO)C2C(OC3OC(CO)C(O)C(O)C3O)OC=CC12)c1ccc(O)cc1 (configuration not stated)	1.36% [at 25.3 µM] (inactive)
COC(=O)CC(O)CC(O)/C=C/c1c(C)ccc2c1C(O)CC(C)C2 (configuration not stated)	3.24% [at 38.5 µM] (inactive)
COc1cc(O)c2c(c1)C1=C[C@H](O)[C@@H](O)C[C@]1(C)OC2=O	-4.39% (inactive)
CC(C)c1ccc(CO)cc1O[C@@H]1O[C@H](CO)[C@@H](O)[C@H](O)[C@H]1O	3.2% [at 38.5 µM] (inactive)
CC(=O)O[C@@H]1[C@H](O)[C@@H](O[C@@H]2O[C@@H](C)[C@H](O[C@@H]3OC[C@@H](O)[C@H](O[C@@H]4OC[C@@H](O)[C@H](O)[C@H]4O)[C@H]3O)[C@@H](O[C@@H]3O[C@H](CO)[C@@H](O)[C@H](O)[C@H]3O)[C@H]2O)[C@H](OC(=O)[C@]23CCC(C)(C)C[C@H]2C2=CCC4[C@@]5(C)CC[C@H](O[C@@H]6O[C@H](C(=O)O)[C@@H](O)[C@H](O[C@@H]7OC[C@@H](O)[C@H](O)[C@H]7O)[C@H]6O[C@@H]6O[C@H](CO)[C@H](O)[C@H](O)[C@H]6O)[C@@](C)(C=O)C5CC[C@@]4(C)[C@]2(C)CC3)O[C@@H]1C (some centres not stated)	-8.94% [at 6.55 µM] (inactive)
C/C=C(\C)C(=O)O[C@@H]1CC2[C@@H](CC=C3C[C@@H](O[C@H]4C[C@H](OC)[C@H](O[C@H]5C[C@H](OC)[C@H](O[C@@H]6O[C@H](C)[C@@H](O[C@H]7C[C@H](OC)[C@H](O[C@@H]8O[C@H](CO)[C@@H](O)[C@H](O)[C@H]8O)[C@@H](C)O7)[C@H](OC)[C@H]6O)[C@@H](C)O5)[C@@H](C)O4)CC[C@@]32C)[C@@]2(O)CC[C@H](C(C)=O)[C@@]12C (some centres not stated)	-4.6% [at 6.55 µM] (inactive)
C[C@@H]1CC[C@@]2(OC1)O[C@H]1C[C@H]3[C@@H]4CC=C5C[C@@H](O)CC[C@]5(C)[C@H]4CC[C@]3(C)[C@H]1[C@@H]2C	16.3% [at 25.3 µM] (inactive)
COC1=CC(=O)CC(C)C12Oc1cc(OC)cc(O)c1C2=O (configuration not stated)	0.232% (inactive)
CC(C)(C)NS(=O)(=O)c1cncc(-c2cc(F)c3nc(N)nn3c2)c1	-9.01% (inactive)
CC(C)=CCc1cc(C(O)C2NC(=O)CNC(=O)C(Cc3c[nH]c4ccccc34)NC(=O)C3CCCN3C(=O)CNC(=O)C(C(C)C)NC(=O)CNC2=O)ccc1O (configuration not stated) (cyclo(G[X4]GVGPW); configuration not given here)	7.66% [at 11.6 µM] (inactive)
C/C(=C\CCC(C)CCO)C(=O)OC1(C)CCC2C(C(=O)O)=COC(OC3OC(CO)C(O)C(O)C3O)C21 (configuration not stated)	-1.3% [at 25.3 µM] (inactive)
